Over roughly 110,000 compounds, “z-score” has its median near -0.1; the highest 2% begin near 2. The sample holds the highest values, similar compounds and a random draw of the others, so the mix is not that of the screen. Calls of active or inactive are those of the source.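 Rule for the calls: active = z-score in the third read window above 3 or below -3; inactive = the rest.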
The compounds below were run against Metabotropic glutamate receptor 8 (Rattus norvegicus) (UniProt P70579) (assay: rat mGluR8 modulators via GIRK flux, primary screen, cell-based, thallium flux, HTS (AID 488969)). Conditions: HEK293 rat mGluR8, GIRK (G protein-gated inwardly rectifying potassium channel) thallium flux, FluoZin2; at 10 µM; stronger effect = higher value; submaximal glutamate (EC20) added with thallium.
Chain of Metabotropic glutamate receptor 8 (Rattus norvegicus) (P70579 whole entry, looked up): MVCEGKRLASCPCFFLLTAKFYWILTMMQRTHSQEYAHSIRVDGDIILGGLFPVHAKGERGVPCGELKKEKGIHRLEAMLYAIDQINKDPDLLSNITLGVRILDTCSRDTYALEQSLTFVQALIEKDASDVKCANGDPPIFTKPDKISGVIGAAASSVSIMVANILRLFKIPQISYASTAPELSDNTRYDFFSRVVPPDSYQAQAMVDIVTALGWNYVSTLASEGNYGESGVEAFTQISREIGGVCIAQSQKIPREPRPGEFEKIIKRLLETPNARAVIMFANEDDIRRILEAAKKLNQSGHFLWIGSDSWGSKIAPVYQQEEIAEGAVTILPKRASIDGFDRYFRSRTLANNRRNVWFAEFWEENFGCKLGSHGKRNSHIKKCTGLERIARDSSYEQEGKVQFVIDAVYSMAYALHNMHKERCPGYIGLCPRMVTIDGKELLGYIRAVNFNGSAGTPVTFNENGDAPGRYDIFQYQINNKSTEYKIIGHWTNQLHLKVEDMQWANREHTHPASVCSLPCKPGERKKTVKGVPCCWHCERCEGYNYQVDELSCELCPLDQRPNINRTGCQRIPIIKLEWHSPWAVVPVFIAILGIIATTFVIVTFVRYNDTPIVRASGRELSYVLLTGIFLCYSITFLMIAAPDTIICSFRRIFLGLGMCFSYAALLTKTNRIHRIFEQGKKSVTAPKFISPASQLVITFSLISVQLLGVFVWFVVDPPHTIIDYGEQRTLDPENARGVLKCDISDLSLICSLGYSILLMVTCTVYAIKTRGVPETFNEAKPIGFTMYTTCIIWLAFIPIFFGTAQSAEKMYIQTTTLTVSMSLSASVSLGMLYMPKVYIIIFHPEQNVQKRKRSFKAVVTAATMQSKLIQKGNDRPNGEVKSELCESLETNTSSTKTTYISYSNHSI

Row | SMILES | z-score
1 | CC(=O)/C(=N/Nc1ccccc1)Sc1nnc(C(O)c2ccccc2)n1-c1ccccc1 (stereo unspecified) | -0.33
2 | COc1cc2c(cc1OC)CN(S(C)(=O)=O)CC2 | 0.0161
3 | Cc1ccccc1C(=O)Oc1ccc(Br)cc1C(=S)N1CCCC1 | -0.342
4 | Cc1ccc(NC(=O)COC(=O)/C=C/c2ccco2)cc1S(=O)(=O)N(C)C | 1.23
5 | O=S(Cc1ccc(Br)cc1)Cc1nnc(SCc2c(Cl)cccc2Cl)n1-c1ccccc1 (stereo unspecified) | 0.0461
6 | Cn1ccnc1C(O)(c1nnc(-c2ccccc2)o1)C(F)(F)F (stereo unspecified) | -1.19
7 | O=C(NC(=S)NNC(=O)c1cccs1)c1ccc(Br)o1 | 4.37 (active)
8 | C(=C\c1cccc2ccccc12)/c1nnc(-c2cccs2)o1 | -0.201
9 | Cc1ccc(CN2CCNC(=O)C2CC(=O)O)cc1 (stereo unspecified) | -0.134
10 | O=C(CCc1ccccc1)N1CCN(c2ccccn2)CC1 | -0.254
11 | O=C(c1cnccn1)N(c1ccccc1)C1(C(=O)NC2CCCC2)CCCCC1 | 0.00523
12 | O=C(O)C1C2C=CC(C2)C1C(=O)NCCc1ccncc1 (stereo unspecified) | 0.718
13 | CC1=C(C(=O)OC(C)C)C(c2cccs2)C(C(=O)OC(C)C)=C(C)N1 | -0.281
14 | COc1cc(S(=O)(=O)N(Cc2ccccn2)Cc2ccco2)ccc1-n1cnnn1 | -0.493
15 | CC1CCCCC1NC(=O)Cn1nnc(-c2ccc(Cl)cc2)n1 (stereo unspecified) | 0.119
16 | COC(=O)CN(c1nc(C)cc(OC)n1)S(=O)(=O)c1ccccc1 | -0.5
17 | CCc1ccc(Nc2nnc(SCn3nnc4ccccc4c3=O)s2)cc1 | -0.292
18 | Nc1ccccc1SCC(=O)Nc1ccc(N2CCOCC2)cc1 | 2.53
19 | CCCC(=O)NC(=S)Nc1ccc(Cl)cn1 | 0.131
20 | Cc1cccc2sc(N(CCN(C)C)C(=O)/C=C/c3cccs3)nc12 | -0.145
21 | CCOc1cc(C=O)c(Br)cc1OC1CCCC1 | 0.0863

Row | SMILES | z-score
22 | O=C(NCCc1csc(-c2cccnc2)n1)c1cccc2ccccc12 | 0.472
23 | Cc1cc(C)nc(SCC(=O)NCc2ccco2)n1 | 0.232
24 | COC(=O)CSc1nc(NC#N)nc(NC(C)C)n1 | -0.00648
25 | Cc1cc(C)nc(NC(=O)CCC2CCCC2)c1 | -0.0409
26 | CCOc1ccc(NC(=O)NCCCSC2CCCCC2)cc1 | 0.197
27 | COc1ccc(-n2c(C)cc(C(=O)CN3C(=O)c4ccccc4C3=O)c2C)cc1 | 0.595
28 | O=C1NCCCc2c1oc1ccc(O)cc21 | -0.602
29 | Cc1cc(Nc2ccc(Cl)cc2)nc(NCc2ccccc2)n1 | -0.173
30 | O=C(NC(=S)N(CCCCO)C1CCCCC1)c1sc2ccccc2c1Cl | 9.88 (active)
31 | CCc1ccc(-c2nc(CN3CCCC(C(=O)NCCc4ccc(OC)c(OC)c4)C3)c(C)o2)cc1 (stereo unspecified) | 2.2
32 | COc1cccc(/C=N/NC(=O)CCn2nnc3ccccc32)c1 | 2.1
33 | CCOC(=O)N1CCN(C(=O)CN(C2CCCCC2)S(=O)(=O)c2ccc(F)cc2)CC1 | 0.315
34 | CCC1CCCCN1C(=O)CSc1nnc(-c2cccs2)o1 (stereo unspecified) | 0.801
35 | O=C(NCc1cccs1)c1cc(-c2cccc(Cl)c2)on1 | -1.01
36 | Cc1ccc(-n2c(O)c(C=NCc3ccccn3)c3ccccc3c2=O)cc1 | -0.774
37 | CCOC(=O)c1c(C)nc2c(c1-c1ccc(Cl)cc1)C(=O)CC(C)(C)C2 | -1.24
38 | Clc1ccc(CNCCC2=CCCCC2)cc1 | 2.27
39 | Nc1nnc(C(=O)c2ccccc2N)s1 | 4.29 (active)
40 | CN1CCN(S(=O)(=O)c2cccc(S(=O)(=O)c3ccc(Cl)cc3)c2)CC1 | 0.2
41 | O=C1CC(C(F)(F)C(F)(F)C(F)(F)F)=Nc2ccccc2N1 | 3.4 (active)
42 | CC1CCCCN1CCNC(=O)c1cc2c(=O)n(C)c3ccccc3c2n1C (stereo unspecified) | 1.88

Row | SMILES | z-score
43 | Cc1ccc(C(=O)N2CCN(c3ccc(C(F)(F)F)cn3)CC2)c(C)c1 | -0.0998
44 | CCN(CC)CCN(Cc1cc2cc(C)ccc2[nH]c1=O)C(=S)NCc1ccco1 | 0.381
45 | O=C(Nc1ncccn1)c1cc([N+](=O)[O-])cc([N+](=O)[O-])c1 | -0.131
46 | Cc1ccc(OCC(O)Cn2c(=N)n(CCN3CCCCC3)c3ccccc32)cc1 (stereo unspecified) | 4.9 (active)
47 | CN1CCN(/C=N/c2c(C#N)cnn2-c2ccccc2)CC1 | 0.237
48 | O=C(NCCCN1CCCC1)c1ccc(CSCc2cccc(Cl)c2)o1 | 3.42 (active)
49 | C=CCNc1nc(-c2ccccc2)c(C(=O)OCC)cc1C#N | -0.303
50 | Cc1c(NC(=O)c2cc3nc(-c4ccc(Br)cc4)cc(C(F)(F)F)n3n2)c(=O)n(-c2ccccc2)n1C | -0.51
51 | CN1CCN(CC(=O)Nc2c(C(=O)C3CC3)oc3ccccc23)CC1 | -0.346
52 | O=C(COC(=O)C1CC2C=CC1C2)Nc1ccc2c(c1)OC(F)(F)O2 (stereo unspecified) | 4.04 (active)
53 | NC(=S)N/N=C/c1ccc(-c2cc(Cl)ccc2Cl)o1 | 2.21
54 | Cc1c(NC(=O)CSc2ncn[nH]2)c(=O)n(-c2ccccc2)n1C | 0.565
55 | CCC(C)NC(=O)CSc1nc2ccccc2c(=O)n1Cc1ccc(OC)cc1 (stereo unspecified) | 3.19 (active)
56 | CCC(C)NC(=O)CN1C(=O)CC(C)(C)S(=O)(=O)c2ccccc21 (stereo unspecified) | 4.26 (active)
57 | CCCCOc1ccc(C(=O)N2CC(C)OC(C)C2)cc1 (stereo unspecified) | -0.154
58 | COC(=O)C1=CNC=C(C(=O)OC)C1c1ccccc1Cl | -1.54
59 | Cc1ccccc1-c1nnn(CC(=O)N2CCN(S(=O)(=O)c3ccc(Cl)cc3)CC2)n1 | -0.031
60 | O=C(N/N=C\c1ccc(Cl)cc1Cl)c1sccc1-n1cccc1 | -0.203
61 | CCCn1c(-c2ccc(F)cc2)cnc1SCC(=O)O | -0.678
